# Experimental data taken from PubChem BioAssay.
# Values joined by “and” are separate entries in the source; they are usually repeats but may differ in a detail not shown here. Equal entries are not always repeated.
# Experiment: compound effects on lung adenocarcinoma cell viability – A549, calcein-AM fluorescence, 48 h, basal, profiling panel (AID 1162)
# Settings: higher = more signal
# Further: test concentration not given here.
row,SMILES,z-score
1,Cc1ccc(S(=O)(=O)OC[C@@H]2CN3[C@@H](CC[C@@H](C)[C@@H]3c3ccc(Br)cc3)C(=O)O2)cc1,-0.251 and 0.0448
2,COC(=O)C1=C(C)N(Cc2ccccc2)C2=C(C(=O)c3ccccc3)[C@H](c3ccccc3)[C@@](O)(C(=O)OC)C(=O)N2[C@@H]1c1ccccc1,0.369 and 0.44
3,C=CCN(Cc1ccccc1)C(=O)C(c1cccs1)N(C(=O)/C=C\C(=O)O)c1ccc(CCO)cc1 (configuration not stated),-0.636 and -0.0917
4,CCOC(=O)[C@H](Cc1ccccc1)NC(=O)CCC1CC(OC(=O)NCc2cccc3ccccc23)CC2(CCCC(COC(=O)NCCCN3CCCC3=O)O2)O1 (some centres not stated),2.08
5,COC(=O)c1c2oc(c1C(=O)OC)C(=O)N[C@@H](Cc1ccccc1)Cn1cc(nn1)C1(CCCCC1)NC(=O)N[C@H](CO)CC2,2.13 and 1.06
6,C=CCN(CCCCC)C(=O)C1N(c2ccc(CCO)cc2)C(=O)C2C(C(=O)O)C3C=CC21O3 (configuration not stated),-0.0277 and -0.611

# Experiment: compound effects on differentiated 3T3-L1 adipocyte viability – cell-based, 3T3-L1 adipocytes, calcein-AM fluorescence, 48 h, basal, profiling panel (AID 1163)
# Settings: 3T3-L1 adipocytes viability, higher = more signal
row,SMILES,z-score
1,CC(=O)OC[C@H]1O[C@H](C#CC(C)(C)C)C=C[C@@H]1OC(C)=O,-0.274
2,COc1ccc(O[C@H]2C=C[C@@H](c3ccccc3)O[C@@H]2COC(=O)CCC(C)=NO[C@H](C)c2cn([C@H](CO)Cc3ccccc3)nn2)cc1,0.498 and 0.0533
3,CCCC[C@@H]1CN2[C@H](c3ccc(Br)cc3)[C@@H](C)CC[C@H]2C(=O)O1,-1.1 and -0.272
4,CC(CO)N1C(=O)[C@@H]2C3C(=O)OCCC=C[C@H]3OC23C=CCN(C(C)(C)C)C(=O)[C@@H]13 (some centres not stated),-0.142 and -0.791
5,C=CCN(C(=O)C1N(CCOCCO)C(=O)C2C(C(=O)O)C3C=CC21O3)C(C)(C)C (configuration not stated),0.0948 and -1.23
6,C[C@@H](ON=C1[C@H]2CCn3c(=O)n(-c4ccccc4)c(=O)n3[C@H]2[C@H](O)[C@@H]2O[C@H]12)c1cn([C@H](CO)Cc2ccccc2)nn1,-0.002
7,CO[C@H]1COC(=O)CC=C[C@H](C)[C@H](OC)COC(=O)[C@@H](C)COC(=O)CC=C[C@@H]1C,0.0599 and 0.0256
8,COC(=O)[C@H](C)NC(=O)CCC1CC(OC(=O)NCCc2ccc(F)cc2)CC2(CCCC(COC(=O)NCCCN3CCCC3=O)O2)O1 (some centres not stated),1.06
9,CCOC(=O)[C@@H]1CC2O[C@]23C[C@@H]1C(=O)N1CCC[C@@H]1[C@H]3O[Si](C)(C)C(C)(C)C (some centres not stated),0.838 and 0.26
10,C[C@@H]1CC[C@H]2C(=O)O[C@H](CN=[N+]=[N-])CN2[C@H]1c1ccc(Br)cc1,-0.805 and -0.0793
11,O=c1n(-c2ccccc2)c(=O)n2n1CC[C@@H]1C(=NOC[C@@H](O)COCc3ccco3)[C@H]3O[C@H]3[C@@H](O)[C@@H]12,0.581 and -0.304
12,C=C(C)C(=O)OC[C@@H]1CN2[C@@H](CC[C@@H](C)[C@@H]2c2ccc(Br)cc2)C(=O)O1,-0.2
13,CCCNC(=O)OC[C@H]1O[C@H](CCON=C(C)CCC(=O)OC[C@H]2O[C@H](C#Cc3ccccc3)C=C[C@@H]2Oc2ccc(C)cc2)C=C[C@@H]1Oc1ccc(OC)cc1,-0.182
14,C=C[C@@H](OC)[C@H](O)c1ccc(O)c(F)c1,-0.625 and 0.478
15,COCn1c2ccccc2c2nnc(C(C)=O)nc21,0.745 and 0.622
16,CC[C@@H]1C(Sc2ccccc2)C(C(=O)O)[C@H](c2ccc(C)cc2)N1S(=O)(=O)c1ccc(C)cc1 (some centres not stated),-0.505 and 0.311
17,C=CCN(C(=O)C(c1cccs1)N(C(=O)/C=C\C(=O)O)c1c(Cl)cccc1CO)c1ccc(OC)cc1 (configuration not stated),0.111 and 0.112
18,CO[C@@H]1COC(=O)[C@H](Cc2ccccc2)NC(=O)CC=C[C@@H](C)[C@H](OC)COC(=O)[C@@H](C)NC(=O)CC=C[C@H]1C,0.686 and -0.191
19,CCOC(=O)[C@@H]1CC=C2CC1C(=O)N1CCC[C@@H]1[C@H]2O[Si](C)(C)C(C)(C)C (some centres not stated),-0.0834 and 0.84
20,C[C@@H](c1ccccc1)N1C(=O)[C@H]2[C@H]3[C@H](O)[C@H](O)CC(=O)[C@@H]3CC[C@H]2C1=O,0.762
21,C[C@@H]1CC[C@H]2C(=O)NC[C@@H](O)CN2[C@H]1c1ccc(Br)cc1,-0.856 and 0.491
22,CC(C)[Si]1(C(C)C)OCc2cc(CCCc3cc4c(c(CCc5ccccc5)n3)[Si](C(C)C)(C(C)C)OC4)nc(CCc3ccccc3)c21,0.673 and -0.626
23,Cc1cc2c(nc1C)CCCN2CC(C)ON=C[C@@H](C)[C@H](OCc1ccccc1)C(C)C (some centres not stated),-0.641
24,C=CCN(C(=O)C(c1cccs1)N(C(=O)/C=C\C(=O)O)c1ccc(CCO)cc1)C(C)(C)C (configuration not stated),-0.589 and -1.1
25,C=C[C@@H](OC)[C@H](O)c1ccc(OCCO)cc1,-0.434 and 0.971
26,C=CCN(C(=O)C(c1cccs1)N(CCOCCO)C(=O)/C=C\C(=O)O)c1ccc(OC)cc1 (configuration not stated),0.372 and -0.509
